High-throughput results as filed in PubChem.
Most compounds without a hit are left out; they make up all but 2.3% or so of the library.
ATXN2 expr inh: reduces ATXN2 reporter expression in HEK-293 cells. HEK-293 ATXN2-luciferase reporter, luminescence, 24 h. Potency, µM (top dose mostly 57 µM), inactives show at the highest dose activity change, negative = inhibition, usual class: inhibitors. 360,000 compounds, 0.72% hits; note: % is set by controls: 0 for no effect and ±100 for the full control effect; nearly all actives have a fitted effect of over 55% in size
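ATXN2-luciferase reporter cells (luciferase flanked by upstream and downstream ATXN2 gene portions) were treated 24 h at 37 °C with compounds at up to 57 uM. SteadyGlo luminescence gave expression; GF-AFC fluorescence gave viability.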
TGFb SMAD3 inh: inhibitors of TGF-b signaling; HepG2 CAGA-GFP TGF-b/SMAD3 reporter, GFP fluorescence, 18 h; TGF-beta stimulated, 500 pg/mL final; Potency, µM (series often up to 46.1 µM), for inactives: top-dose activity, negative = inhibition, usual class: inhibitors; 410,000 compounds, 1.2% hits; AID 588855; note: % is set by controls: 0 for no effect and ±100 for the full control effect; nearly all actives have a fitted effect of over 65% in size
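GFP signal (ex488/em500-530) from TGF-beta-stimulated HEPG2 CAGA-GFP cells, 500 pg/mL final, 18 h at 37 degrees C in DMEM plus 1% FBS, normalized to unstimulated and DMSO-stimulated controls.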
HepG2 tox: kills HepG2 cells in TGF-b inhibitor counter-screen | HepG2 CAGA-GFP viability, ATP luminescence, 18 h | Potency, µM (top dose mostly 46.1 µM), without a hit: top-dose activity change, negative = cytotoxicity, most hits filed as cytotoxic | 410,000 compounds, 0.76% hits
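CellTiter-Glo luminescence gave cytotoxicity after 18 hours at 37 degrees C. The cells were HepG2 CAGA-GFP in 1% FBS DMEM, stimulated with 500 pg/mL TGF-beta after compound addition. %Activity was normalised to no-cell wells (complete cell-killing) and DMSO (no toxicity), and curves were fitted and classified.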
ATXN viability: viability counter-screen for ATXN expression inhibitors; S2 cells (HEK-293 line with an ATXN2-luciferase reporter) viability, CellTiter-Fluor protease fluorescence, 24 h; Potency, µM (highest dose often 56.7 µM), hits mostly cytotoxic; 400,000 compounds, 0.49% hits; note: nearly all actives have a fitted effect of over 40% in size
Numbers without * were called inactive; i = inactive; ? = inconclusive; . = not tested or not shown; ! = a repeat was not active; [ ] = another dose, or the depositor's remark. Calls come from the whole dose curve; as a rule, active = well fitted curve in the direction sought with a large enough effect; inconclusive = small, poorly fitted or top-dose-only effect, or another doubt; inactive = no such curve, though single readings can be large; an effect the other way counts as inactive or inconclusive. Potency is the fitted concentration of half-maximal effect.

SMILES	ATXN2 expr inh	TGFb SMAD3 inh	HepG2 tox	ATXN viability
CN(CC=CC#CC(C)(C)C)Cc1cccc2ccccc12	-15%	.	.	.
O=C(Nc1nnc(-c2ccccc2)o1)c1ccc(Cl)cc1	20µM*	?	-17%	.
Cn1cnc2c(F)c(Nc3ccc(Br)cc3F)c(C(=O)NOCCO)cc21	14%	.	.	.
CCOc1ccc(-c2cc(CCCC(=O)Nc3cccc(OC)c3)no2)cc1	8.9µM*	-15%	-27%	i
CN1CCN(c2oc(-c3ccc(OCc4ccc(Cl)cc4)cc3)nc2C#N)CC1	.	7%	7%	.
CCN1CCN(C(=O)c2sc3ncnc(NCC4CCCO4)c3c2C)CC1 (centres undefined)	.	.	.	i
Cc1cc(NC(=O)CS(=O)(=O)c2cn(Cc3ccccc3Cl)c3ccccc23)no1	-20%	?	-26%	i
O=C(CN1CCCCC1)NC(=O)NC1CCCC1	9%	10%	-1%	i
CN(C)CCOc1ccc(-c2nc(-c3ccc4c(c3)CCC4=NO)c(-c3ccncc3)[nH]2)cc1	0%	.	.	.
CN(C)CCCN(C(=O)c1ccco1)c1nc2ccc(Br)cc2s1	25µM*	0%	-72%	?
COc1cnc(-c2ccccn2)nc1N(C)C	16µM*	-27%	-17%	?
CC1=C[C@@H]2[C@@H]([C@@H](O)C[C@@]3(C)[C@H]2C[C@@H](C)[C@]3(O)C(=O)CO)[C@@]2(C)Cc3cnn(-c4ccccc4)c3C=C12	-23%	.	.	.
CC1CCc2nc(NC(=O)c3ccco3)sc2C1 (centres undefined)	11µM*	-2%	-40%	i
Nc1[nH]c(=S)nc2nnsc12	.	-7%	-7%	.
C=CCNC1=C(Cl)C(=O)c2ccccc2C1=O	-36%	?	13µM*	i
Cc1ccsc1C(=O)N(Cc1cc2cc3c(cc2nc1N1CCOCC1)CCC3)CC1CCCO1 (centres undefined)	.	.	.	i
COc1cc(NC(C)CCCN)c2ncccc2c1 (centres undefined)	?	?	-55%	13µM*!
Cc1ccc(-n2[nH]c(C)c(C=Nc3cc(C)ccn3)c2=O)cc1	-7%	-4%	-77%	i
CC(C)c1nnc(NC(=O)CCS(=O)(=O)c2nc(-c3cccs3)cc(C(F)(F)F)n2)s1	-7%	14µM*	-95%	?
CC(NC(=O)Cn1ncc(Cl)c(Cl)c1=O)C12CC3CC(CC(C3)C1)C2 (centres undefined)	?	-5%	3%	18µM*
COc1ccc(Nc2c3c(nc4ccc(NC(=O)/C=C/c5cc(OC)c(OC)c(OC)c5)cc24)CCCC3)cc1OC	.	3.2µM*	2.8µM*	.
C[C@H]1CN([C@@H](C)CO)C(=O)Cc2cc(NC(=O)CCC(F)(F)F)ccc2O[C@H]1CN(C)Cc1ccc(-c2ccccc2)cc1	?	13µM*	18µM*	.
CC(C)(C)OC(=O)N1CCC(CC2CC(c3cccc(Br)c3)=NO2)(C(=O)NCC2CCCCC2)CC1 (centres undefined)	-2%	?	-13%	i
Cc1[nH]nc(-c2ccc(O)c(C)c2O)c1-c1cnn(-c2ccccc2)c1	?	7.1µM*	-10%	?
CCOc1ccccc1Nc1sc(C(=O)c2ccccc2)c(N)c1C(=O)Nc1ccc(F)cc1	0%	14µM*	-33%	i
SMILES	ATXN2 expr inh	TGFb SMAD3 inh	HepG2 tox	ATXN viability
CCc1cnn2c(NCc3ccc[n+]([O-])c3)cc(N3CCCC[C@@H]3CCO)nc12	0.014µM*	.	.	.
C[C@@H]1CCCCO[C@@H](CN(C)Cc2ccc(C(F)(F)F)cc2)[C@@H](C)CN([C@H](C)CO)C(=O)c2cc(N(C)C)ccc2O1	?	?	-25%	22µM*
Cc1[nH]n(-c2ccccc2)c(=O)c1/C=N/NC(=O)c1cccc(F)c1	.	?	16µM*	?
CCOC(=O)c1c(SC)n(-c2ccccc2)c(=S)n(-c2ccccc2)c1=O	-5%	-9%	-6%	i
COc1cccc(-c2ccnc(-n3ncc(C(=O)N(C)CCc4ccccn4)c3C)n2)c1	.	.	.	i
CC(=O)Nc1cccc(NC(=O)CN2C(=O)CCSc3ccccc32)c1	4%	25%	-3%	i
COc1ccc2ccccc2c1/C=N/NC(=O)c1ccc(C)nc1	.	-10%	-15%	i
c1cn2c(NC3CCCC3)c(-c3ccc(N4CCOCC4)cc3)nc2cn1	50%	-25%	-42%	.
COc1ccc(/C=N/NC(=O)CSCC(=O)Nc2ccccc2)cc1	6%	-17%	-2%	i
CC(C)(C)c1ccc(-c2n[nH]c(=S)n2Cc2ccccc2)cc1	-9%	?	13µM*	?
CN1C(=O)c2ccccc2Sc2ccc(NC(=O)COc3ccc(Cl)cc3)cc21	-3%	2.8µM*	-17%	?
CCOc1cc(C2Nc3ccccc3C(=O)N2Cc2ccco2)ccc1O (centres undefined)	.	3%	-12%	.
CCCCN(CCCC)CC(O)c1cc(Cl)cc2c1-c1ccc(Cl)cc1/C2=C/c1ccc(Cl)cc1 (centres undefined)	25µM*	.	.	?
CC(C)N1CCc2c(sc(NC(=O)c3ccc(C(=O)c4ccccc4)cc3)c2C(N)=O)C1	?	?	-43%	?
Cc1ccc(NC(=O)C2=CC(c3cccs3)=NS(=O)(=O)N2C)cc1	-16%	?	-36%	i
O=C1/C(=C/c2ccccc2)CN(C(=O)CCN2CCOCC2)C/C1=C\c1ccccc1	27µM*	2.2µM*	16µM*	21µM*
O=C1C(=Cc2ccccn2)CCc2ccccc21	.	10µM*	13µM*	?
Cc1ccccc1OCC(=O)NCC(=O)OCC(=O)c1ccc(F)cc1	.	?	-45%	.
O=C(C1CCN(S(=O)(=O)c2cccc3nsnc23)CC1)N1CC=C(c2ccccc2)CC1	-15%	-18%	-27%	i
CNC(=O)c1c(I)c(NC(C)=O)c(I)c(C(=O)O)c1I	11%	.	.	i
Cc1cccc(C)c1OCCCn1c(CCNC(=O)C2CCCCC2)nc2ccccc21	.	11µM*	-94%	.
O=C(N/N=C/c1ccc(O)cc1)c1cccc(C(F)(F)F)c1	-15%	-11%	-22%	i
Cc1ccccc1N1Cc2ccccc2C1=O	-10%	-8%	-14%	i
CCCOC(=O)c1ccc(-c2c(C)noc2-c2ccc(OC)cc2O)o1	-17%	16µM*	13µM*	i
COc1ccc(OC)c(C(=O)N2CCc3c(cnc(C)c3CNS(=O)(=O)N(C)C)C2)c1	.	.	.	i
